Laboratory results taken from PubChem BioAssay.
Activity calls are given as the source filed them.

test system: wheat germ agglutinin (Triticum aestivum), Alexa647-labelled; assay: Alexa647-WGA lectin binding to printed small molecules – biochemical, small-molecule microarray, 635/667 nm fluorescence, artefact control for SMM control-protein annotation, profiling panel (AID 1140); conditions: WGA-A647 binding, 635 nm fluorescence, higher = more signal;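 note: score merges 667 nm feature emission with signal to noise over triplicate slides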

| SMILES | composite z-score |
| --- | --- |
| COCCOC(=O)N1C(=O)[C@@]2(c3cc(C#CC4(O)CCCCCC4)ccc31)[C@H](c1ccc(O)cc1)N1[C@H](c3ccccc3)[C@H](c3ccccc3)OC(=O)[C@H]1[C@@H]2C(=O)Nc1nc2ccccc2s1 | 0.227 |
| Cc1ccc(S[C@]2(C(=O)NC(C)C)CC(=O)N(Cc3ccccc3Cl)[C@@H]2c2ccc(CO)cc2I)cc1 | 0.648 |
| COc1ccc(CCNC(=O)[C@@]2(Sc3ccc(C)cc3)CC(=O)N(C3CCCCC3)[C@@H]2c2ccc(CO)cc2I)cc1 | 0.396 |
| COCCOC(=O)N1C(=O)[C@@]2(c3cc(C#Cc4ccc(OC)cc4)ccc31)[C@H](c1ccccc1OCCO)N1[C@H](c3ccccc3)[C@H](c3ccccc3)OC(=O)[C@H]1[C@@H]2C(=O)N1CCN(c2ncccn2)CC1 | 0.816 |
| NC(=O)[C@@H]1[C@H]2C(=O)O[C@H](c3ccccc3)[C@H](c3ccccc3)N2[C@H](c2ccc(O)cc2)[C@@]12C(=O)Nc1ccc(C#CC3(O)CCCCCC3)cc12 | -0.0999 |
| CC(=O)N1Cc2ccccc2C[C@@]2(COC(c3ccc(OCCCO)cc3)=N2)C1=O | 1.29 |

target: Luciferin 4-monooxygenase (Photinus pyralis) (UniProt P08659); assay: inhibition of purified Photinus pyralis luciferase – biochemical, luminescence, purified enzyme, 2006 set, primary screen (AID 1141); conditions: purified firefly luciferase, SteadyGlo luminescence, 30 min; higher = more signal, called active from +8 up or from −8 down;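 note: cell-free assay with purified firefly luciferase at 100 ng per well in PBS; test concentration not given here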
Sequence (P08659 whole entry, looked up): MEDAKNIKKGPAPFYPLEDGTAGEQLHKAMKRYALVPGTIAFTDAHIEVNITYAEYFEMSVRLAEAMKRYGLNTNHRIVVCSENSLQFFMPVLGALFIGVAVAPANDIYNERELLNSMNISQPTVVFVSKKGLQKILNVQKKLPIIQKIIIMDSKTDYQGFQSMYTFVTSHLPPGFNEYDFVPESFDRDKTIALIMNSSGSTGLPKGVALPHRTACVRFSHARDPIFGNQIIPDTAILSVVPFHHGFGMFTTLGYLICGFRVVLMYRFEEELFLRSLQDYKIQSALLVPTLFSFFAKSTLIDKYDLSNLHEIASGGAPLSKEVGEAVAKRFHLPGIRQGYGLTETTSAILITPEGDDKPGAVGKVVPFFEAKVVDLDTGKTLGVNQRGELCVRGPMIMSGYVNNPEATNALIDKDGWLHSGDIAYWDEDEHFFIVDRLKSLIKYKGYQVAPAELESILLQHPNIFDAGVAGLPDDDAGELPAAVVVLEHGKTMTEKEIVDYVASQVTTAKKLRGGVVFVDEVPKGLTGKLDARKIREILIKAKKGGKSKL

| SMILES | z-score |
| --- | --- |
| O=C1O[C@H](c2ccccc2)[C@H](c2ccccc2)N2[C@H]1[C@@H](C(=O)Nc1nc3ccccc3s1)[C@]1(C(=O)Nc3ccc(C#CCCO)cc31)[C@H]2c1ccc(OCCO)cc1 | -2.97 (inactive) |
| C=CCOC(=O)[C@H]1[C@@H]2C(=O)O[C@@H](c3ccccc3)[C@@H](c3ccccc3)N2[C@@H](c2ccc(OCCOC(=O)[C@@H]3C[C@@H]4C(=O)N[C@@H](CCCC[N+](C)(C)C)C(=O)N4[C@@H]3c3ccc(O)cc3)cc2)[C@]12C(=O)Nc1ccccc12 | -2.95 (inactive) |
| COCCCN1C(=O)[C@@]2(Cc3ccccc31)c1ccccc1C(=O)N(Cc1ccccc1C(F)(F)F)[C@H]2c1ccc(CO)cc1 | -0.259 (inactive) |
| COc1cc2c(cc1OC)CN(C(=O)[C@@H]1[C@H]3C(=O)O[C@H](c4ccccc4)[C@H](c4ccccc4)N3[C@H](c3ccc(O)cc3)[C@@]13C(=O)Nc1ccc(C#CC4(O)CCCCCC4)cc13)CC2 | -0.798 (inactive) |
| COCCOC(=O)N1C(=O)[C@@]2(c3ccccc31)[C@H](c1ccccc1OCCO)N1[C@H](c3ccccc3)[C@H](c3ccccc3)OC(=O)[C@H]1[C@@H]2C(=O)Nc1nc2ccccc2s1 | -2.37 (inactive) |
| C=C[C@H](COC(C)=O)N(C(=O)OC(C)(C)C)S(=O)(=O)c1ccc(Br)cc1 | -1.57 (inactive) |
| COc1cc(CO)cc(I)c1O[C@H]1C=C(C(=O)NCCO)C[C@@H](N(CCN2CCOCC2)C(=O)C2CCOC2)[C@@H]1O (stereo partly drawn) | -1.13 (inactive) |
| COC(=O)[C@@]1(Cc2ccc(F)cc2)[C@H]2c3cc(C(=O)N4CCCC4)n(Cc4ccc(C)o4)c3C[C@H]2CN1C(=O)c1ccccc1 | -13.4 (active) |
| C=CCN1C(=O)[C@]2(O[C@H](CCO)[C@@H]([Si](C)(C)c3ccc(OC)cc3)[C@@H]2C)c2cc(N3C(=O)c4cccc5cccc3c45)ccc21 | -0.225 (inactive) |
| C=CCN1C(=O)[C@]2(O[C@H](CCO)[C@@H]([Si](C)(C)c3ccc(OC)cc3)[C@@H]2C)c2cc(N3CCCCC3=O)ccc21 | -0.117 (inactive) |
| CN1C(=O)C2C=CC(C(O)c3ccc(-c4ccccc4)s3)N(N(c3ccccc3)c3ccccc3)C2C1=O (stereo not drawn) | -0.377 (inactive) |
| COc1cc(OC)c(C(O)C2C=CC3C(=O)NC(=O)C3N2Nc2ccc(Cl)cc2Cl)cc1Br (stereo not drawn) | 0.719 (inactive) |
| CCOC(=O)C[C@H]1[C@H](OC(=O)c2cc3ccccc3oc2=O)[C@@H](NC(=O)Cc2ccc(OC)cc2)c2cc(OCCCO)ccc2N1C(=O)c1ccccc1 | 0.589 (inactive) |
| COc1ccc(C(O)C2C=CC3C(=O)N(c4ccccc4)C(=O)C3N2Nc2ccccc2F)cc1OCc1ccccc1 (stereo not drawn) | -0.237 (inactive) |
| CN1C(=O)C2C=CC(C(O)Cc3ccccc3)N(Nc3ccccc3)C2C1=O (stereo not drawn) | -0.492 (inactive) |
| O=C1O[C@H](c2ccccc2)[C@H](c2ccccc2)N2[C@H]1[C@@H](C(=O)Nc1nc3ccccc3s1)[C@]1(C(=O)Nc3ccc(C#CC4(O)CCCCCC4)cc31)[C@H]2c1ccc(OCCO)cc1 | -2.79 (inactive) |
| C[N+](C)(C)CCCC[C@@H]1NC(=O)[C@@H]2C[C@H](C(=O)NCCCCCN)[C@H](c3cccc(OCCO)c3)N2C1=O | -1.25 (inactive) |
